GDH-TPI counter: inhibits GDH-TPI coupling enzymes, artifact for Mtb FBA screen. GDH-TPI coupled enzyme counterscreen, NADH absorbance. inhibition, % at 4.8 µM. 360,000 compounds, 1.2% hits. AID 588335;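 also: 0% = DMSO wells and 100% = wells lacking the enzyme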
VHR inh abs: DUSP3 (human) phosphatase inhibition; P51452; recombinant VHR phosphatase, pNPP absorbance; 290,000 compounds, 0.52% hits; inhibition, % at 13.3 µM; in the data active = inhibition above about 50%
Target sequence (P51452 whole entry, looked up): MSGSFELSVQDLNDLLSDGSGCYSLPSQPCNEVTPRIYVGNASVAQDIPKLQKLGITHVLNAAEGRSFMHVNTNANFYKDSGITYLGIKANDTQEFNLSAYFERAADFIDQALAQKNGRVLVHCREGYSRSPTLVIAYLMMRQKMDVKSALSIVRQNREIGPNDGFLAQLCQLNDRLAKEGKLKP
RecA splice inh: inhibitors of M. tuberculosis RecA intein splicing | inhibition, % (test concentration not listed) | P9WHJ3 | cell-free RecA intein splicing, fluorescence | 290,000 compounds, 0.75% hits; in the data active = inhibition above about 30%;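 also: 0% = vehicle wells and 100% = reference inhibitor control wells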
FBA Mtb inh: inhibitors of M. tuberculosis fructose-bisphosphate aldolase; purified M. tuberculosis FBA, fluorescence read-out; inhibition, % at 1 µM; 360,000 compounds, 2.3% hits; AID 588726; in the data active = inhibition above about 27%;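 also: 0% = vehicle and 100% = reference inhibitor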
Target sequence (P9WQA3 whole entry, looked up): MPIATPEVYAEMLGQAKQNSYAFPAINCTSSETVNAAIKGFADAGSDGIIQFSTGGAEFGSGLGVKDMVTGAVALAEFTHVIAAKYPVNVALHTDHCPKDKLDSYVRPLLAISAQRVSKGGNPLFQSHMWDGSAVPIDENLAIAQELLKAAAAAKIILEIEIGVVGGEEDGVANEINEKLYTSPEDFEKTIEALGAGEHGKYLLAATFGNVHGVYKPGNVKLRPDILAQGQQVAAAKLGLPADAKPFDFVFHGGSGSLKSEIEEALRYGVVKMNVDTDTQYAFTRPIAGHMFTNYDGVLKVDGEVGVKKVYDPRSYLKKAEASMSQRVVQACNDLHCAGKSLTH
CCHFV vOTU inh: blocks the CCHF virus ovarian tumor domain protease. CCHFV vOTU protease, Pep-AMC fluorescence. inhibition, % at 11.5 µM. 370,000 compounds, 0.55% hits. AID 651958; also: 0% = vehicle wells with enzyme and 100% = no enzyme wells
SARS 3CLpro inh: SARS-CoV 3CLpro protease inhibition | recombinant SARS-CoV 3CLpro, quenched FRET peptide cleavage | inhibition, % at 6 µM | 290,000 compounds, 0.14% hits | AID 1706; in the data active = inhibition above about 12%
GFP chromo cs: counter-screen: blocks GFP chromophore formation; 2,100 compounds, 83% hits; AID 434968; EC50, µM; shares compounds with RecA splice inh; cell-free GFP chromophore formation, fluorescence; call rule not given here
* hit, by the source's call; nt = no result shown. A selection: hits, their analogues and other compounds. The true share with any hit is near 4.7%. Rule as the data show it, unless noted: active = inhibition above about 30%; inactive = the rest.

SMILES | GDH-TPI counter | VHR inh abs | RecA splice inh | FBA Mtb inh | CCHFV vOTU inh | SARS 3CLpro inh | GFP chromo cs
O=C(c1ccc(F)cc1)N1CCN(c2ccc(N3CCOCC3)nn2)CC1 | 2.5 | 8.7 | -4.1 | 21.2 | -44.8 | -1.9 | nt
CC(=O)C1=C(O)C(=O)N(c2ccc(C(=O)O)cc2)C1c1ccc([N+](=O)[O-])cc1 (stereo unspecified) | 21.4 | -40.5 | 1.2 | -2.2 | -9.4 | 4.1 | nt
C/C(=C\c1ccco1)C1C(C#N)=C(N)Oc2n[nH]c(-c3ccccc3)c21 (stereo unspecified) | 4.1 | 27.0 | 76.6* | -0.3 | 3.1 | -2.2 | 17.7*
COc1ccccc1NC(=O)CCS(=O)(=O)c1cc2c(cc1Cl)NC(=O)CO2 | 0.9 | -11.6 | 0.7 | 3.6 | 10.4 | -6.2 | nt
O=C(NCc1cccnc1)/C(=C\c1ccc(-c2ccc(Br)cc2)o1)S(=O)(=O)c1ccccc1 | 32.2* | 2.6 | 51.4* | -0.6 | 6.7 | -1.1 | 29.4*
COC(=O)c1cc2cc(OC)ccc2n1C | 3.4 | nt | nt | 5.4 | -6.6 | nt | nt
Cc1cc(Nc2ccccc2)c2c([N+](=O)[O-])ccc(C)c2n1 | 6.9 | 20.8 | 70.7* | -4.7 | 4.8 | -0.3 | 11.8*
COc1ccc(Nc2nc(N3CCCCC3)nc3ccccc23)c(OC)c1 | 13.2 | -0.5 | 93.5* | 3.2 | -3.7 | -0.2 | >38
COC(=O)C1=C(C)N(C)C(=NCc2cccc(C(F)(F)F)c2)NC1c1cccc(Cl)c1 (stereo unspecified) | nt | nt | nt | nt | 0.5 | nt | nt
O=C(Cc1cc(=O)[nH][nH]1)N/N=C/c1cccc(Cl)c1Cl | -0.4 | 2.5 | 94.4* | 1.0 | 17.2 | 3.8 | 10.5*
O=C1C(C2=C(O)c3ccccc3C2=O)=Nc2ccccc21 | 2.4 | 30.2 | 47.4* | -12.2 | 10.8 | -2.3 | 1.83*
CCCOP(=O)(c1ccc(N(C)C)cc1)C(O)c1ccc(Cl)cc1 (stereo unspecified) | 0.0 | 2.4 | -0.5 | 0.1 | -6.9 | 1.5 | nt
COc1cccc(N2CC(C(=O)Nc3nnc(SCC(=O)c4ccccc4)s3)CC2=O)c1 (stereo unspecified) | 8.5 | -17.3 | 94.1* | 0.6 | -6.0 | 2.6 | >38
Nc1c(-c2ccccc2)c(CSc2nc3ccccc3[nH]2)nn1-c1cccc(Cl)c1 | 6.8 | 8.8 | 36.6* | -3.3 | -3.4 | -4.8 | 11.4*
COc1ccc(C(=O)NCc2c(C)nn(Cc3ccccc3)c2C)cc1S(=O)(=O)N1CCOCC1 | 1.0 | nt | nt | 2.1 | 2.4 | nt | nt
O=C(Cc1cc(=O)[nH][nH]1)N/N=C/c1cccc2ccccc12 | 18.1 | 2.5 | 94.1* | -2.7 | 7.3 | 0.6 | 7.28*
Nn1c(SCC(=O)N2c3ccccc3Sc3ccc(Cl)cc32)nnc1-c1n[nH]c2c1CCC2 | nt | nt | nt | nt | 5.4 | nt | nt
O=C1C(Cl)=C(N2CCOCC2)C(=O)N1c1cccc(Cl)c1 | 17.1 | 20.8 | 84.3* | -0.7 | -0.5 | 1.8 | 2.76*
CCCCCCCC(=O)Nc1cc(C(=O)NCCC)ccc1N1CCC2(CC1)CC(c1ccccc1)=NO2 | 5.3 | -18.3 | 1.0 | 1.1 | 2.7 | 9.2 | nt
CCN1CCN(C(=O)c2ccc(CS(=O)(=O)Cc3ccccc3Cl)o2)CC1 | 4.5 | nt | nt | -1.8 | -4.1 | nt | nt
COc1ccc(N2C(=O)C(Cl)=C(N3CCN(Cc4ccccc4)CC3)C2=O)cc1 | 3.6 | 4.8 | 69.0* | -0.3 | nt | -1.2 | 7.11*
CCOc1ccc(OCC(=O)NCCS(=O)(=O)N2CCN(c3ccccc3)CC2)cc1 | 15.9 | nt | nt | 3.8 | 13.4 | nt | nt
CCN(CC)c1ccc2c(c1)CCCN2 | nt | 22.2 | 33.3* | nt | nt | -2.2 | >38
CC1=CC(=O)C(Sc2ccc(C)cc2)=CC1=O | -5.3 | nt | nt | -3.2 | 18.1 | nt | nt
O=C(CSCc1c(F)cccc1Cl)NNC(=S)NC1CCCCC1 | 2.7 | -1.6 | 4.1 | 2.2 | 20.0 | 3.5 | nt
SMILES | GDH-TPI counter | VHR inh abs | RecA splice inh | FBA Mtb inh | CCHFV vOTU inh | SARS 3CLpro inh | GFP chromo cs
CC1Nc2ncnc(N3CCN(c4ccccc4)CC3)c2N(Cc2ccc(Cl)cc2)C1=O (stereo unspecified) | 20.3 | nt | 1.4 | 0.8 | 3.7 | nt | nt
Brc1ccc(N2O[C@H]3C=C[C@@H]2C3)nc1 | nt | nt | nt | nt | -3.6 | nt | nt
O=C(Sc1nnc(-c2ccccc2)o1)N1c2ccccc2Sc2ccccc21 | -9.6 | 22.3 | 56.6* | -1.5 | -5.1 | -0.4 | 0.918*
CC1=NN(Cc2ccccc2)C(=O)C1C(c1ccc(Cl)cc1)C(C#N)C#N (stereo unspecified) | 9.3 | -7.9 | 79.6* | 0.8 | 16.2 | 0.4 | 6.21*
COc1ccccc1-c1cc(C(F)(F)F)nc(S(=O)(=O)CCCC(=O)NCc2ccc(F)cc2)n1 | -3.0 | 19.0 | 47.4* | 1.7 | -4.2 | 1.0 | 7.74*
Cc1ccc(Sc2oc(/C=N/n3cnnc3)cc2Br)cc1 | 17.1 | -15.6 | 62.0* | -1.9 | 7.6 | 1.7 | 35.2*
COC(=O)CN1C(c2ccc(Cl)cc2)=Nc2ccc(Cl)cc2C1c1ccccc1 (stereo unspecified) | 4.5 | 14.7 | 31.7* | -3.8 | 7.2 | -1.2 | >38
CC1=C(C(=O)N2CCCCCC2)CC(CC(=O)NCCN2CCOCC2)C(=O)N1Cc1ccc(C(C)(C)C)cc1 (stereo unspecified) | nt | nt | nt | nt | 13.0 | nt | nt
CCOC(=O)c1nc(C)n(-c2ccc(Cl)cc2)n1 | 2.9 | -0.1 | 49.0* | 0.9 | -2.2 | -3.2 | >38
C[C@@H]1CN([C@@H](C)CO)C(=O)CCCn2nncc2CO[C@@H]1CN(C)S(=O)(=O)c1cn(C)cn1 | 0.5 | nt | nt | 2.2 | -2.8 | nt | nt
CCC(=O)Nc1ccc(C(=O)Cn2ncc(Cl)c(Cl)c2=O)cc1 | 1.3 | 10.1 | 8.3 | 3.1 | -1.3 | 4.1 | nt
Cc1nn(-c2ccccc2)c(Cl)c1CN(C(=O)CCl)c1cccc2ccccc12 | -2.3 | 7.6 | 67.5* | -6.6 | -1.3 | 3.4 | 6.28*
C=Cn1cc[n+](CC(=O)C(C)(C)C)c1 | 5.5 | -14.8 | -0.1 | -3.0 | -3.3 | 0.2 | nt
CS(=O)(=O)c1ccc(C(=O)OCc2nnc(-c3ccc(Cl)cc3)o2)cc1[N+](=O)[O-] | 2.5 | 23.8 | 66.6* | 86.7* | nt | -3.1 | 6.81*
C/C(=N\NC(=O)c1ccncc1)c1cc2ccccc2o1 | 17.5 | -10.0 | -1.8 | 4.1 | -13.1 | -0.9 | nt
CCOC(=O)c1c(C)sc2c1N(C(=O)CCl)c1cc(Cl)ccc1S2 | 6.0 | 18.9 | 54.8* | 3.0 | 1.9 | 0.1 | 1.58*
O=C(CCl)N(c1ccccc1)c1c[nH]c2ccccc12 | 0.0 | 17.2 | 82.4* | 0.2 | 0.9 | -4.9 | 8.33*

Bioassay records: PubChem BioAssay, several laboratories
